The results in this text go back to PubChem BioAssay (NCI).

Several values for one entry are separate records, joined by “and”; a condition that tells them apart may be missing. Equal values may be shown once. This is part of a sample that, as a whole, favours compounds with a hit. Of some 83,000 tested, about 20% had one in any assay.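 Plates (96-well) were seeded with cells, treated with compound at one concentration, and incubated for 48 hours before percent growth was determined.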 Activity calls are given as the source filed them.

In the assay the test system is MDA-MB-468 breast. Briefly: NCI-60 one-dose screen, 48 h (100 = growth as untreated, 0 = no growth, -100 = all killed). To be noted: 10 µM unless noted. As to the method:
Growth inhibition of the MDA-MB-468 human Breast tumor cell line is measured as a screen for anti-cancer activity. Cells are grown in 96 well plates and exposed to the test compound for 48 hours. Compounds are tested at a single concentration, which is 10^-5 M for most compounds. The reported endpoint is percent growth (GI% or GIPRCNT), where numbers from 0 - 100% represent growth inhibition, and numbers from -100% - 0 represent cell death. For example, a value of 40 represents 60% growth inhibition. A value of 0 means no net growth occurred over the course of the experiment. A value of -40 indicates 40% of cells at the beginning of the experiment died by the end of the experiment. A value of -100 means all cells are dead at the end of the experiment.
NCI-60 Human Tumor Cell Lines Screen was performed using the standard one-dose NCI protocol, which is described in more detail at https://dtp.cancer.gov/discovery_development/nci-60/default.htm.
Compounds with GIPRCNT values below 10 were considered active. Activity score was based on GIPRCNT using the following formula: […]
Score is 0 for GIPRCNT values of 100 or above, 50 for GIPRCNT values of 0, and 100 for GIPRCNT values of -100.
On to `O=C(/C=C/c1cccc(Br)c1)c1cccc(OCCCCOc2cccc(C(=O)/C=C/c3cccc(Br)c3)c2)c1`, for which the growth is 102% (inactive).

In the case of `O=C(Nc1ccc(I)cc1F)c1cc(Cl)ccc1O`, the growth is -1.5% (active).

In the case of `CN(C)CCCn1c2c(c3cnccc3c1=O)C(=O)c1ccccc1-2`, the growth was -1.59% (active).

Take `Cc1c(C)c([N+](=O)[O-])c(C)c([N+](=O)[O-])c1C`: the growth was 97.6% (inactive).

With `CCOC(=O)c1[nH]c2cc(Cl)ccc2c1[C@@H](C(=O)NC(C)(C)C)N(CC)C(=O)CCCCC#Cc1cccc2c1CN(C1CCC(=O)NC1=O)C2=O` (stereo not given in full), the growth is -14.3% (active).

`CCN(CC)CCN1C(=O)c2c(c3c4cccnc4[nH]c3c3ccc4ccccc4c23)C1=O`: the growth was 63.3% (inactive).

Take `NC(C(=O)O)C(O)c1ccc(OCc2ccccc2)c(OCc2ccccc2)c1` (stereo not given): the growth was 104% (inactive).

With `CCN1C(=O)N(CC)C2Nn3c(s/c(=C4\C(=O)Nc5ccccc54)c3=O)=NC21` (stereo not given), the growth is 5.05% (active).

Regarding `COc1ccc2c(O)c(/C=C3\N=Nc4ccccc43)oc2c1C[C@H]1CCNC[C@H]1F`, the growth is 75.6% (inactive).

For the molecule `CC(=O)c1cc2c(N)c(C(=O)Nc3ccccn3)sc2nc1C`, the growth is 57.3% (inactive).

Turning to `CCc1cc(OC(=O)N2CCC(N3CCCCC3)CC2)ccc1Nc1cc(-c2ccc(-n3cccn3)cc2)[nH]n1`, the growth is 84.4% (inactive).

In the case of `CCc1ccc(Oc2c(-c3ccc(OCc4ccc(Cl)cc4)cc3O)nn(C)c2C(F)(F)F)cc1`, the growth was -11.1% (active).

In the case of `OCCN1CCN(CCCN2c3ccccc3Sc3ccc(Cl)cc32)CC1`, the growth was 25.3% (inactive).

With `Cc1nn(-c2ccccc2)c(Cl)c1/C=N\N=c1/sc2ccccc2n1C`, the growth is 113% (inactive).

`O=c1c2ccccc2nc(COc2ccccc2)n1NS(=O)(=O)c1ccc(Cl)cc1`: the growth was 40.4% (inactive).

With `c1ccc(-c2nc3sc(-c4ccccc4)cn3n2)cc1`, the growth is 85.2% (inactive).

Turning to `O=C(NCCCCNC(=O)OCc1ccc2c(Cl)cc(Cl)c(O)c2n1)OCc1ccc2c(Cl)cc(Cl)c(O)c2n1`, the growth is -5.78% (active).

As to `Nc1nccc(OCCO)n1`, the growth was 107% (inactive).

Regarding `OCCn1cccn1`, the growth was 103% (inactive).

On to `CC(=O)OCC(=O)[C@@]1(O)CC[C@H]2[C@@H]3CC(=C(Br)Br)C4=CC(=O)CC[C@]4(C)[C@H]3C(=O)C[C@@]21C`, for which the growth is 79.1% (inactive).

Regarding `Cc1ccc(C(=Nc2ccccc2)N=P(c2ccccc2)(c2ccccc2)c2ccccc2)cc1`, the growth is -83% (active).

Turning to `CCOC(=O)c1sc(-c2ccc(OS(=O)(=O)c3cccs3)c(C=O)c2)nc1C`, the growth was -15.4% (active).

For the molecule `N#Cc1c(N)n2c(nc1=Nc1ccc([N+](=O)[O-])cc1)sc1cc(Cl)ccc12`, the growth was 79.5% (inactive).

In the case of `COc1cc(/C=C2\C(=O)N(c3c(Cl)cccc3Cl)c3ccccc32)cc(OC)c1O`, the growth is 57.4% (inactive).

On to `O=C1/C(=C/c2ccc(Cl)cc2)CN(C(=O)C(Cl)Cl)C/C1=C\c1ccc(Cl)cc1`, for which the growth is -59.7% (active).

With `CCn1cnc(C[C@H](NC(=O)[C@@H](NC(=O)Nc2cc(C(F)(F)F)cc(C(F)(F)F)c2)C(C)(C)C)C(=O)OC)c1`, the growth was -75.6% [100 µM] (active).

With `Cn1c(=O)[nH]c2ccccc2c1=O`, the growth is 107% (inactive).

In the case of `O=C1OC(Oc2ccc(Br)cc2)(c2ccccc2)c2ccccc21` (stereo not given), the growth was 69.8% (inactive) and 75.1% (inactive).

Regarding `CCCCCCNC(=O)Oc1ccc(/C(=C(\C)c2ccc(OC)cc2)c2ccc(OCCN3CCCCC3)cc2)cc1`, the growth was 75.6% (inactive).

Turning to `COc1cc(/C=C/C(=O)CC(=O)/C=C/c2cc(Br)c(OC)c(OC)c2)cc(Br)c1OC`, the growth is 97.2% (inactive).

Consider `Cc1ccc(-c2nc(N3CCN(CC(=O)Nc4ccc(Cl)c(C(F)(F)F)c4)CC3)c3ccccc3n2)cc1`, for which the growth is 93.9% (inactive).

Regarding `CCOC(=O)c1c(C)nc2c(c1N)/C(=C/c1ccccn1)C(=O)N2Cc1ccccc1`, the growth was -49.5% (active).

For `NCC(=O)NC(CC(=O)O)C(=O)O` (stereo not given), the growth was 102% (inactive).

Regarding `O=C1/C(=C/c2ccc3c(c2)OCO3)SC(=S)N1CCc1ccc(O)cc1`, the growth was 67.8% (inactive).

`CC1(C)CC(=O)C2=C(C1)N(c1ccc(OC(F)(F)F)cc1)C(N)=C(C#N)C2c1ccc(Br)cc1F` (stereo not given): the growth is 55.7% (inactive).

For `Cc1ccc(NC(=O)c2ccc(CN3CCN(C)CC3)cc2)cc1Nc1nc(-c2cccnc2)cs1`, the growth is 25.5% (inactive).

`CN1CCN(Cc2ccc(NC(=O)c3cncc(C#Cc4cnc5ccc(OCC6COC6)nn45)c3)cc2C(F)(F)F)CC1`: the growth is -60.7% (active).

In the case of `c1ccc(OCC[P+](c2ccccc2)(c2ccccc2)c2ccccc2)cc1`, the growth was -18.1% (active).

Turning to `O=C(Nc1ccc(-n2cc(-c3ccncc3)c(-c3ccc(Cl)c(O)c3)n2)cc1)N1CCOCC1`, the growth is 112% (inactive).

Regarding `CN(C)c1ccc(N=Nc2ccccn2)c(O)c1`, the growth is 3.89% (active).
